Test results as given in ChEMBL document CHEMBL4888484, “Replenishing the malaria drug discovery pipeline: Screening and hit evaluation of the MMV Hit Generation Library 1 (HGL1) against asexual blood stage Plasmodium falciparum ,using a nano luciferase reporter read-out” (2022).
Out of some 150,000 compounds screened, about 540 (0.36%) showed an effect of 50% or more. For the sample, strong results were picked, then their nearest neighbours and some compounds at random.

test system: Plasmodium falciparum; experiment: Primary screen in NF54 nanoGlo assay, in single point, at 2uM, 72h; a lower Z score goes with more inhibition; format: functional, Erythrocyte; conditions: timepoint 72 hour

Going from CCOC(=O)c1cn(CCc2c[nH]cn2)cc(Oc2ccccc2)c1=O to CCOC(=O)c1c(-c2ccccc2)n(C)c2cc(-c3cccnc3)c(O)cc12, the “% Inhibition” value rises from 0% to 9%.

First: O=C(NCC(O)c1ccccc1Cl)C1CCCN1 (configuration not stated)
Second: Cc1ccc(CCC(=O)NC(c2ccccc2)C(C)C(=O)O)o1 (configuration not stated)
The “% Inhibition” value of the first is lower: 1% for the first, 5% for the second.

Compared with CCNC(=O)N1CCN(c2ccc(-c3noc(C(F)(F)F)n3)cn2)CC1, O=C(c1ccc(-c2noc(C(F)(F)F)n2)cc1)N1CCC1 is higher in “% Inhibition” value: 12% for the first, 29% for the second.

Going from Cc1c(F)cccc1-c1ccc(CNc2cccc(CN3CCC(O)CC3)c2)o1 to CNC(=O)c1ccc(OC)c(-c2ccc(NCCN3CCOCC3)nc2)c1, the “% Inhibition” value falls from 8% to -7%.

First: CCc1ccc(-c2cnc3ccccc3n2)cc1NC(=O)[C@@H](NS(=O)(=O)c1ccccc1)C(C)C
Second: CCOc1nc(-c2cccc(F)c2)n(-c2ccc(NC(=O)Nc3ccc(F)cc3F)cc2)n1
The “% Inhibition” value of the first is higher: 4% for the first, -9% for the second.

First: Cc1cccc(-c2noc(N3CCOCC3)c2CN(C(=O)CC(C)C)C2CC2)c1
Second: CCc1nccc(-c2c(-c3ccccc3)ncn2CCN2CCOCC2)n1
The “% Inhibition” value of the first is lower: -12% for the first, -6% for the second.

Going from COc1cccc(CN2CC[C@H]3C(=O)NCCCCCCN(Cc4ccncc4)[C@@H]3C2)n1 to CCn1cc(CN2CC[C@H]3C(=O)NCCCCCCN(Cc4ccncc4)[C@@H]3C2)c(C)n1, the “% Inhibition” value rises from -5% to 2%.

Compared with COc1ccc(CN2CC[C@@H]3C(=O)NCCCCCCN(Cc4ccncc4)[C@@H]3C2)cc1Cn1ccnc1, CCOC(=O)c1c(CN2CCCC2)n(C)c2cc(-c3cccnc3)c(O)c(Cn3ccnc3)c12 is lower in “% Inhibition” value: 59% for the first, 58% for the second.

Compared with CN(Cc1cn(C)nn1)CC1CCOCC1, CCOC(=O)c1cnc(N2CCN(Cc3cccnc3)CC2)s1 is higher in “% Inhibition” value: -11% for the first, -2% for the second.

Compared with CCO[C@H]1CN(C(=O)Cc2nc(C)sc2C)C[C@@H]1O, CC(=O)c1cc(Br)ccc1NCC(=O)N(C)CCC#N is lower in “% Inhibition” value: 0% for the first, -26% for the second.

Going from S=c1cc(-c2ccccc2)n(Cc2ccco2)c2c1CCCC2 to S=c1cc(-c2ccccc2)n(CCCc2ccccc2)c2c1CCCC2, the “% Inhibition” value falls from 54% to -6%.

Going from C[C@@]1(C(=O)NC2CCCCCCC2)Cn2c(ccc2-c2ccccc2)C(=O)N1Cc1ccco1 to CCNc1nc(C)cc(Nc2ccc(NC(=O)c3cc(C)ccc3C)cc2)n1, the “% Inhibition” value rises from 7% to 97%.

Going from Cc1noc(C)c1S(=O)(=O)Nc1ccc2c(c1)OC1(CCCC1)O2 to COc1ccc(NS(=O)(=O)c2c(C)noc2C)cn1, the “% Inhibition” value falls from 5% to 3%.

Compared with Cc1cc(N(C)C)nc(NCCNC(=O)Nc2cccc(F)c2C)n1, CCNc1nc(C)cc(NCCNC(=O)c2cccc(Cl)c2)n1 is higher in “% Inhibition” value: 20% for the first, 23% for the second.

First: Cc1ccc(C)c(C(=O)Nc2cnc(-n3nc(C)cc3C)nc2)c1
Second: Cc1nc2ccc(NC(=O)Nc3ccc(F)cc3F)cc2s1
The “% Inhibition” value of the first is higher: 5% for the first, -9% for the second.

With CCNc1nc(C)cc(Nc2ccc(NS(=O)(=O)c3c(C)noc3C)cc2)n1 the “% Inhibition” value was 86%.

Going from CCOC(=O)c1cn(CCc2c[nH]cn2)cc(Oc2ccccc2)c1=O to CCOC(=O)c1c(-c2ccccc2)n(C)c2cc(-c3cccnc3)c(O)cc12, the Z score falls from -0.09 to -1.7.

Going from O=C(NCC(O)c1ccccc1Cl)C1CCCN1 (configuration not stated) to Cc1ccc(CCC(=O)NC(c2ccccc2)C(C)C(=O)O)o1 (configuration not stated), the Z score falls from -0.1 to -0.67.

Compared with CCNC(=O)N1CCN(c2ccc(-c3noc(C(F)(F)F)n3)cn2)CC1, O=C(c1ccc(-c2noc(C(F)(F)F)n2)cc1)N1CCC1 is lower in Z score: -1.6 for the first, -3.23 for the second.

Compared with Cc1c(F)cccc1-c1ccc(CNc2cccc(CN3CCC(O)CC3)c2)o1, CNC(=O)c1ccc(OC)c(-c2ccc(NCCN3CCOCC3)nc2)c1 is higher in Z score: -0.88 for the first, 1.05 for the second.

Going from CCc1ccc(-c2cnc3ccccc3n2)cc1NC(=O)[C@@H](NS(=O)(=O)c1ccccc1)C(C)C to CCOc1nc(-c2cccc(F)c2)n(-c2ccc(NC(=O)Nc3ccc(F)cc3F)cc2)n1, the Z score rises from -0.61 to 1.18.

Compared with Cc1cccc(-c2noc(N3CCOCC3)c2CN(C(=O)CC(C)C)C2CC2)c1, CCc1nccc(-c2c(-c3ccccc3)ncn2CCN2CCOCC2)n1 is lower in Z score: 1.29 for the first, 0.83 for the second.

Going from COc1cccc(CN2CC[C@H]3C(=O)NCCCCCCN(Cc4ccncc4)[C@@H]3C2)n1 to CCn1cc(CN2CC[C@H]3C(=O)NCCCCCCN(Cc4ccncc4)[C@@H]3C2)c(C)n1, the Z score falls from 0.65 to -0.2.

First: COc1ccc(CN2CC[C@@H]3C(=O)NCCCCCCN(Cc4ccncc4)[C@@H]3C2)cc1Cn1ccnc1
Second: CCOC(=O)c1c(CN2CCCC2)n(C)c2cc(-c3cccnc3)c(O)c(Cn3ccnc3)c12
The Z score of the first is higher: -7.78 for the first, -10.36 for the second.

First: CN(Cc1cn(C)nn1)CC1CCOCC1
Second: CCOC(=O)c1cnc(N2CCN(Cc3cccnc3)CC2)s1
The Z score of the first is higher: 2.06 for the first, 0.17 for the second.

Compared with CCO[C@H]1CN(C(=O)Cc2nc(C)sc2C)C[C@@H]1O, CC(=O)c1cc(Br)ccc1NCC(=O)N(C)CCC#N is higher in Z score: 0.05 for the first, 2.93 for the second.

Going from S=c1cc(-c2ccccc2)n(Cc2ccco2)c2c1CCCC2 to S=c1cc(-c2ccccc2)n(CCCc2ccccc2)c2c1CCCC2, the Z score rises from -6.88 to 0.85.

First: C[C@@]1(C(=O)NC2CCCCCCC2)Cn2c(ccc2-c2ccccc2)C(=O)N1Cc1ccco1
Second: CCNc1nc(C)cc(Nc2ccc(NC(=O)c3cc(C)ccc3C)cc2)n1
The Z score of the first is higher: -0.83 for the first, -9.09 for the second.

Compared with Cc1noc(C)c1S(=O)(=O)Nc1ccc2c(c1)OC1(CCCC1)O2, COc1ccc(NS(=O)(=O)c2c(C)noc2C)cn1 is higher in Z score: -0.73 for the first, -0.47 for the second.

Compared with Cc1cc(N(C)C)nc(NCCNC(=O)Nc2cccc(F)c2C)n1, CCNc1nc(C)cc(NCCNC(=O)c2cccc(Cl)c2)n1 is lower in Z score: -2.61 for the first, -3.44 for the second.

Compared with Cc1ccc(C)c(C(=O)Nc2cnc(-n3nc(C)cc3C)nc2)c1, Cc1nc2ccc(NC(=O)Nc3ccc(F)cc3F)cc2s1 is higher in Z score: -0.75 for the first, 1.17 for the second.

With CCNc1nc(C)cc(Nc2ccc(NS(=O)(=O)c3c(C)noc3C)cc2)n1 the Z score was -8.65.
